Measured values: ChEMBL document CHEMBL2218924, “A broad activity screen in support of a chemogenomic map for kinase signalling research and drug discovery” (Biochem J, 2013)

Target: Serine/threonine-protein kinase 24 (Homo sapiens) (UniProt Q9Y6E0)
Conditions: at 1 µM

Serine/threonine-protein kinase 24 (Homo sapiens), sequence (Q9Y6E0 whole entry, looked up): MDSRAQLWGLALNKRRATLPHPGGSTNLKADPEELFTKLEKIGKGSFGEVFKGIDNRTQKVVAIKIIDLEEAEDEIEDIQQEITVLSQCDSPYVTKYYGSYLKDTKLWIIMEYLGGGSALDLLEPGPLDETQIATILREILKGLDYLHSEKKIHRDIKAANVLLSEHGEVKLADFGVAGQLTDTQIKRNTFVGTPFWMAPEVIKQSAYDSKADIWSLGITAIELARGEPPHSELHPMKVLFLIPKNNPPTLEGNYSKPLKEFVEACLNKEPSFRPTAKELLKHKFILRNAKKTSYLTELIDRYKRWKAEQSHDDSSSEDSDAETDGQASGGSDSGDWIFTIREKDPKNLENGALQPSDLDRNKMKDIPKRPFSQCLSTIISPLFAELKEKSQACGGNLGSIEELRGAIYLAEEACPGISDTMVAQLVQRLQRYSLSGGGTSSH

| Compound | residual activity [%] |
| --- | --- |
| O=c1cc(-c2cccc3c2Sc2ccccc2S3)oc(N2CCOCC2)c1 | 98 |
| C[C@@H](N)[C@H]1CC[C@H](C(=O)Nc2ccncc2)CC1 | 98 |
| Cc1nc(-c2ccccc2)c(-c2ccncc2)o1 | 101 |
| CCC(=O)Nc1ccc2ncnc(Nc3cccc(Br)c3)c2c1 | 69 |
| Cn1cnc2cc3c(Nc4cccc(Br)c4)ncnc3cc21 | 78 |
| CC(C)n1cnc2/c(=N/c3cccc(Cl)c3)nc(NCCO)[nH]c21 | 62 |
| Oc1c2ccccc2c2c3c(cccc13)N=N2 | 57 |
| COc1cc2ncnc(Nc3ccc(O)c(Br)c3)c2cc1OC | 54 |
| N#C/C(=C(\N)Sc1ccc(N)cc1)c1ccccc1C(F)(F)F | 70 |
| CCOc1cc2ncnc(Nc3cccc(Br)c3)c2cc1OCC | 61 |
| O=C1NC(=O)c2c1c1c3ccccc3[nH]c1c1[nH]c3cc(Br)ccc3c21 | 92 |
| CC#CC(=O)Nc1cc2c(Nc3ccc(F)c(Cl)c3)ncnc2cn1 | 71 |
| NC(=O)c1ccc2[nH]c(-c3ccc(Oc4ccc(Cl)cc4)cc3)nc2c1 | 79 |
| O=C(Nc1cccc(Nc2nccc(Nc3cccc(C(F)(F)F)c3)n2)c1)C1CC1 | 72 |
| O=c1c2ccccc2[nH]c(=S)n1CCN1CCC(=C(c2ccc(F)cc2)c2ccc(F)cc2)CC1 | 71 |
| Ic1cccc(CSc2nnc(-c3ccncc3)o2)c1 | 50 |
| O=C1NC(=O)/C(=C/c2ccc3c(c2)OC(F)(F)O3)S1 | 60 |
| Cc1ccc(NC2=CC(=O)c3sc(C)nc3C2=O)cc1 | 78 |
| CC(=O)O/N=C1\C(=C2\C(=O)Nc3cc(Br)ccc32)Nc2ccccc21 | 85 |
